Among all 300,000 compounds or so, about 37,000 (12%) were called active. The sample as a whole holds a higher share of actives than the screen did. Values without a mark were called inactive. Cut-off read from the data, not from the text of the source: active = max response mostly above about 13% (no sharp cut-off); inactive = mostly below about 14%.
Experiment: Cycloheximide Counterscreen for Small Molecule Inhibitors of Shiga Toxin; note: read at 38.3 µM for the half of the compounds with a filed dose; 0% is about no effect
Conditions: cell reporter, cycloheximide protein synthesis inhibition counterscreen; hits give high values

Compound | max response
CCCCCOc1ccc(/C=C/C(=O)NCCc2nc3ccccc3[nH]2)cc1OC | 1.2%
Cc1ccccc1Nc1c([N+](=O)[O-])ccc2nonc12 | 0.319%
CC(C)(C)C1CCC(OC(=O)CCC(=O)Nc2ccccc2)CC1 (centres undefined) | 4.12%
CCNC(=O)CC1C(=O)N(c2ccc(OC)cc2)C(=S)N1CCc1ccncc1 (centres undefined) | -6.33%
N#CC(=C1CCCC1)c1nc(-c2ccc(Cl)cc2)cs1 | 27.6%
Cn1c(SCc2c(F)cccc2Cl)nnc1-c1cnccn1 | 56.4% (active)
CCCC(=O)N1CCC(CCC(=O)NC2CC2)CC1 | 10.7%
COC(=O)c1ccccc1SC1CC(=O)N(c2cccc(C)c2)C1=O (centres undefined) | -2.47%
O=C(COC(=O)c1ccc(S(=O)(=O)N2CCc3ccccc3C2)cc1)NC(=O)NCc1ccco1 | 6.51%
CC(=O)Nc1ccc(S(=O)(=O)N2CCC(C(=O)NC3CC3)CC2)cc1 | -6.68%
COc1ccc(NC(=O)c2sccc2SCC#N)cc1 | 40% (active)
Cc1cccc(N2CCC(NCc3c(C(=O)N4CCCCC4)nc4c(C)cccn34)CC2)c1 | -4.59%
O=C(c1c(F)cccc1F)N1CCN(S(=O)(=O)c2ccc3c(c2)OCCO3)CC1 | 13.2%
CC1(C)CC(=O)C(C2c3ccccc3S(=O)(=O)c3ccccc32)C(=O)C1 | 7.14%
O=C(CSc1nc2nccnc2c(=O)n1Cc1cccs1)Nc1ccccc1F | 18.8%
Cn1cc([N+](=O)[O-])c(C(=O)Nc2ccc3c(c2)OCCO3)n1 | 26.5% (active)
CCOc1ccccc1NC(=O)Cc1cccs1 | -3.39%
Cc1ccccc1CNC(=O)CCC(=O)N1Cc2ccccc2Oc2ncccc21 | -2.36%
CCNC(=S)Nc1cccc(Cl)c1C | -2.36%
O=C(CN1C(=O)c2cccnc2Oc2ccc(Cl)cc21)NCCc1ccccc1 | 18.6%
O=C(CSc1nnc(-c2ccco2)n1Cc1ccccc1)NC(=O)NCc1ccco1 | 9.36%
COc1ccc(CN(C)C(=O)Cc2c[nH]c3ccccc23)c(OC)c1OC | -1.59%

Compound | max response
c1ccc(CSc2ncnc3c2sc2nc(N4CCOCC4)c4c(c23)CCCC4)cc1 | -3.72%
COc1ccc(CCNC(=O)C2CCCN(S(=O)(=O)c3ccc(OC)cc3)C2)cc1 (centres undefined) | -5.86%
COC(=O)c1sccc1NC(=O)c1csc2c1CCCC2 | 11.4%
CC(C)C(C)NC(=O)COc1ncnc2ccccc12 (centres undefined) | -3.43%
Cc1cccc(C(=O)c2cccc(C)c2)c1 | 0.416%
O=C(c1ccco1)N1CCN=C1SCc1cccc(Cl)c1 | -6.49%
CCC1C/C(=C/c2cccs2)C(=O)/C(=C/c2cccs2)C1 (centres undefined) | -1.72%
Cc1ccc(N2CCN(c3ccc([N+](=O)[O-])cn3)CC2)c(C)c1 | -4.64%
CC(=O)Nc1ccc(NC(=O)CSc2ncnc3c2cnn3Cc2ccccc2)cc1 | 6%
CCN(CC)C(=O)C(=O)Nc1cccc(Br)c1 | 36.1% (active)
CCN(CC)N=Nc1cccc(NC(C)=O)c1 | 15.1% (active)
COc1cc(Br)c(-c2sc(Nc3ccccc3)n[n+]2-c2ccccc2)cc1OC | 1.49%
O=C(Nc1ccccc1)Nc1ccc(C(F)(F)F)cn1 | 13%
CC(C)n1c(COc2ccccc2)nc2ccccc21 | 2.4%
CC(C)NS(=O)(=O)c1ccc(OCC(=O)Nc2ccc3c(c2)OCCO3)cc1 | 2.4%
CCOc1c2ccc(C(=O)NCc3ccc(OC(F)(F)F)cc3)cc2nn1C | -3.46%
COc1ccc2nc(/N=C(\N)NC(=O)Nc3ccccc3)nc(C)c2c1 | 21.4% (active)
COc1ccc(C(C)NC(=O)C23CC4CC(CC(C4)C2)C3)cc1 (centres undefined) | -0.477%
CC(C)C(=O)Nc1cccc(NC(=O)c2ccc([N+](=O)[O-])cc2Cl)c1 | 27.7% (active)
Cc1ccc2cc(CCNC(=O)c3ccc4c(c3)OCO4)c(=O)[nH]c2c1 | -3.03%
CSc1ccc(/C=N/NC(=O)c2cccc(Cl)c2)cc1 | 96.6% (active)
CN(CC(=O)NCc1ccncc1)S(=O)(=O)c1ccc(Br)cc1 | -0.724%

Compound | max response
CCN(Cc1ccccc1)C(=O)CCS(=O)(=O)c1ccc2c(c1)oc(=O)n2C | 0.913%
CC(CN1CCOCC1)OC(=O)c1ccc(Cl)cc1Cl (centres undefined) | 20.3%
CC(C)(C)c1ccc(OC(=O)N2CCCCC2)cc1 | 54.1% (active)
O=C(c1ccc(F)cc1)n1cc(C(=S)N2CCOCC2)c2ccccc21 | 7.24%
CCOc1ccc(NC(=O)c2cccc3c2C(=O)N(CC2CCCO2)C3)cc1 (centres undefined) | 8.04%
O=C(Nc1cccc(-c2nc3ncccc3o2)c1)c1ccco1 | 29.9% (active)
C=CCn1c(SCc2c(C)noc2C)nc2sc3c(c2c1=O)CCC(C)C3 (centres undefined) | -3.64%
CN(C)CCCCCN(C)Cc1cc2ccccc2o1 | -0.524%
COC(=O)c1ccc(OCC(=O)NC(C)(C)C)cc1 | 31.4% (active)
Cc1ccc(N2CCN(/N=C/c3cccs3)CC2)cc1 | 7.5%
Cc1cc(C)cc(C(=O)OCC(=O)NCCNC(=O)COC(=O)c2cc(C)cc(C)c2)c1 | 19%
CCOC(=O)C1(Cc2cccc(OC)c2)CCCN(S(=O)(=O)c2cccnc2)C1 (centres undefined) | -3.01%
COc1cccc(/C(C)=N/Nc2ncc(Cl)cc2Cl)c1 | 41.6% (active)
Cc1ccc(C)c(N2CCN(C(=O)Cn3ncn4cccc4c3=O)CC2)c1 | -1.35%
CCn1cc(/C=C2/SC(=S)NC2=O)c(C)n1 | 2.94%
CCC(C)N(C)C1CCN(C(=S)Nc2ccc(OC)cc2)CC1 (centres undefined) | 2.11%
Cc1nnc(NC(=O)CCCOc2ccccc2)s1 | -3.73%
Cc1ccc(SC(CC(=O)c2ccc(C(C)(C)C)cc2)C(=O)O)cc1 (centres undefined) | 7.94%
Cc1cc(C)cc(Oc2nc3c(C)cccn3c(=O)c2/C=C(\C#N)C(=O)NC2CCS(=O)(=O)C2)c1 (centres undefined) | -2.61%
COc1ccc(C(=O)NC(=S)Nc2ccccc2N2CCN(S(C)(=O)=O)CC2)cc1OC | -0.375%

From PubChem BioAssay AID2314 (National Center for Advancing Translational Sciences (NCATS), 2010)
